Results filed as inconclusive are left out. Where a call stands in place of a potency, no number is given. Activity calls are given as the source filed them. The call rests on the fitted dose curve; in most records, active means well fitted cell-killing curve with a large enough effect; inconclusive means small, poorly fitted or top-dose-only effect; inactive means flat fitted curve, though single readings scatter. Peptide text beside a SMILES is read from it. * marks the point of attachment. Cbz = O=C(OCc1ccccc1)*
Test: Quantitative highthroughput screen to assess conditional lethalithy of NOMO1 cells grown in RPMI1640 with untreated serum (RPMI+s) (AID 1963876); further: nearly all actives have a fitted effect of over 35% in size
Conditions: NOMO1 AML cells in RPMI+serum, CellTiter-Glo viability, 48 h; series mostly up to 45.8 µM
From the text: Assay Provider: Jason Cantor Ph.D.
Department of Biochemistry
University of Wisconsin-Madison, Madison, WI, USA
Chemical screening studies have identified drug sensitivities across hundreds of cancer cell lines but most putative therapeutics fail to translate. Discovery and development of drug candidates in models that more accurately reflect nutrient levels in human blood is a major challenge. Here we performed high-throughput screens in conventional versus Human Plasma-Like Medium (HPLM) to identify compounds that were "missed" when screening using the artificial culture condition. Sets of conditional anticancer compounds spanned phases of clinical development and included non-oncology drugs were assessed. […] We also traced conditional phenotypes for several chemotherapeutics to availability of HPLM-specific metabolites and confirmed others for compounds whose reported targets are encoded by nonessential genes. Our findings establish generalizable strategies for exploiting conditional lethality in HPLM to reveal therapeutic candidates and mechanisms of action in cancer cells.
Described herein are the results of each viability screens against three cell lines: NOMO1 (an acute myeloid leukemia cell line); P12-Ichikawa (a T-cell acute lymphoblastic leukemia); and SEM (a B-cell ALL). Each assay was screened using 3 different cell culture media: homemade human plasma-Like medium with 10% dialyzed fetal bovine serum (HPLM+ds); RPMI1640 with 10% untreated FBS and 5mM glucose (RPMI+s); and RPMI1640 with 10% dialyzed fetal bovine serum and 5 mM glucose (RPMI+ds).
PROTOCOL TABLE (as described by Inglese J, Shamu CE and Guy RK. 2007)
SEQUENCE No. (e.g., 1, 2, 3, etc.); […] (e.g., Cells, Incubation, Reagent, etc.); VALUE and DESCRIPTION.
1; Cells; 5 uL; white, solid bottom 1536-well Greiner assay plate.
2; Compounds; 23 nL; Kalypsis pin tool (Wako USA) equipped with a 1536-well pin head to transfer to the assay plates.
3; Incubation; 48 hours; 37C incubation.
4; Reagent; 3 uL; CellTiter Glo (Promega).
5; Incubation; 5 min, room temperature
6; Detection; Luminescence, Viewlux PerkinElmer.
NOTES (numbers refer to Sequence numbers above)
1. Briefly, 5 ul of cell reagent was dispensed using a Multidrop Combi Dispenser. The NOMO1 and SEM cells were plated at 500 cells/well and the P12-Ichikawa line at 1000 cells/well.
2. After seeding the cells, 23 nL of MIPE 4.1 library compounds (in DMSO) were added to each plate using a Kalypsys 1536 Pintool dispenser. Bortezomib at final concentration of […] and DMSO were added to each plate as positive and negative controls respectively. For each screen, MIPE 4.1 compounds were added over an eleven-point concentration range […] in 3-fold dilutions.
3. Each plate was covered with a stainless steel gasketed lid to prevent evaporation and incubated for 48 hour at 37C, 95% relative humidity, and 5% CO2.
4-5. Three microliter CellTilter-GloTM luminescent substrate mix (Promega) reagent was added to the assay plate and incubated at room temperature for 5 min.
6. The luminescence signal was measured using a ViewLux (PerkinElmer) multiplate reader with a 2 second exposure time per plate. Data for each compound were normalized as percent viability such that measurements for DMSO and the empty well controls in each plate were defined as 100% and 0%, respectively.
Potency means the concentration at half of the fitted maximal effect.

Row | Structure (SMILES) | Potency
1 | CN1CCC(CNc2ccc3ncc(-c4cccc(OC(F)(F)F)c4)n3n2)CC1 | 23.5 µM (active)
2 | O=c1c(O)c(-c2ccc(O)c(O)c2)oc2cc(O)ccc12 | inactive
3 | Cc1cn[nH]c1 | inactive
4 | CCc1c2c(nc3ccc(OC(=O)N4CCC(N5CCCCC5)CC4)cc13)-c1cc3c(c(=O)n1C2)COC(=O)[C@]3(O)CC | 2.96 µM (active)
5 | Cc1ccc(-c2cc(C(F)(F)F)nn2-c2ccc(S(N)(=O)=O)cc2)cc1 | inactive
6 | COC(=O)C1=CO[C@@H](O)[C@@H]2C(CO)=CC[C@@H]12 | inactive
7 | OC[C@H](Cc1ccccc1)Nc1nc(Oc2ccc3c(c2)CCC3)nc2c1ncn2Cc1ccc(-c2ccccc2)cc1 | inactive
8 | CCC[C@H](N[C@@H](C)C(=O)N1[C@@H]2CCCC[C@H]2C[C@H]1C(=O)O)C(=O)OCC | 13.2 µM (active)
9 | CC1(C)O[C@@H]2C[C@@H]3[C@H]4C[C@@H](F)C5=CC(=O)C=C[C@]5(C)[C@@]4(F)[C@@H](O)C[C@]3(C)[C@]2(C(=O)CO)O1 | inactive
10 | COc1cccc2c1C(=O)c1c(O)c3c(c(O)c1C2=O)C[C@@](O)(C(=O)CO)C[C@@H]3O[C@H]1C[C@H](N)[C@H](OC2CCCCO2)[C@H](C)O1 (stereo not given in full) | inactive
11 | Cn1cc(C[C@@H](N)C(=O)O)c2ccccc21 | inactive
12 | c1ccc([C@H]2CN3CCSC3=N2)cc1 | inactive
13 | Cn1cc(-c2ccc(F)c(C(F)(F)F)c2)nc1C1CCN(c2ncnc3[nH]ncc23)CC1 | inactive
14 | COc1cc(=C2C=c3ccccc3=N2)[nH]c1=Cc1[nH]c(C)cc1C | inactive
15 | COc1ccc2cc([C@H](C)C(=O)O)ccc2c1 | inactive
16 | COc1cc(C=CC(=O)CC(=O)C=Cc2ccc(O)c(OC)c2)ccc1O | 38.2 µM (active)
17 | CC1(O)CC(c2nc(-c3ccc4ccc(-c5ccccc5)nc4c3)c3c(N)nccn23)C1 (stereo not given) | 3.72 µM (active)
18 | CC(C)C(=O)Oc1ccc(CO)cc1[C@H](CCN(C(C)C)C(C)C)c1ccccc1 | inactive
19 | CNC1[C@H](O)C(O[C@@H]2C(O)C(O[C@H]3O[C@H]([C@@H](C)NC)CC[C@H]3N)[C@@H](N)C[C@H]2N)OC[C@]1(C)O (stereo not given in full) | inactive
20 | CC1(C)CCC[C@@]2(C)[C@@H]1CC[C@@]1(C)OC(=O)C[C@H]21 | inactive

Row | Structure (SMILES) | Potency
21 | O=C1CCC[C@@H]2[C@H]3CCC[N+]4([O-])CCC[C@@H](CN12)[C@@H]34 (stereo not given in full) | 8.33 µM (active)
22 | C[C@H](NC(=O)c1sccc1OCc1ccc(Cl)cc1)c1ccccc1 | inactive
23 | CN(C)CCN(Cc1ccc(Cl)cc1)c1ccccn1 | inactive
24 | CC(C)[C@H](N)C(=O)OCCOCn1cnc2c(=O)[nH]c(N)nc21 | inactive
25 | CCn1c(-c2nonc2N)nc2cncc(CNC3CCNCC3)c21 | 9.35 µM (active)
26 | CCN(CC)CCNC(=O)c1ccc2nc(-c3ccccc3)c(-c3ccc(CN4CCC(n5c(=O)[nH]c6ccccc65)CC4)cc3)nc2c1 | 8.33 µM (active)
27 | N[C@@H](Cc1c[nH]c2ccc(O)cc12)C(=O)O | inactive
28 | Cc1ccc(O)c(C(CCN(C(C)C)C(C)C)c2ccccc2)c1 (stereo not given) | inactive
29 | O=C1C[C@@H](c2ccc(O)cc2)Oc2cc(O)cc(O)c21 | inactive
30 | Cc1ccccc1N1C(=O)c2cc(S(N)(=O)=O)c(Cl)cc2NC1C (stereo not given) | inactive
31 | OCCC#Cc1nc(-c2ccc(F)cc2)c(-c2ccncc2)n1CCCc1ccccc1 | inactive
32 | COC(=O)[C@H](c1ccccc1Cl)N1CCc2sccc2C1 | 1.05 µM (active)
33 | CN(C)CCCC1(c2ccc(F)cc2)OCc2cc(C#N)ccc21 (stereo not given) | inactive
34 | Clc1ccc(C(c2ccccc2Cl)C(Cl)Cl)cc1 (stereo not given) | inactive
35 | O=C1CCc2ccc(OCCCCN3CCN(c4cccc(Cl)c4Cl)CC3)cc2N1 | inactive
36 | CN(C)CCOc1ccc(-c2nc(-c3ccc4c(c3)CCC4=NO)c(-c3ccncc3)[nH]2)cc1 | inactive
37 | CC(C)C[C@@H](C=O)NC(=O)[C@H](CC(C)C)NC(=O)[C@H](CC(C)C)NC(=O)OCc1ccccc1 (Cbz-Leu-Leu-Leu-aldehyde) | 0.743 µM (active)
38 | CC(C)(OCc1nn(Cc2ccccc2)c2ccccc12)C(=O)O | inactive
39 | C[N+]1(C)[C@@H]2C[C@@H](OC(=O)C(O)(c3cccs3)c3cccs3)C[C@H]1[C@@H]1O[C@@H]12 | inactive
40 | COc1cc(OC)c(NC(=O)Nc2cc(C)on2)cc1Cl | inactive

— PubChem BioAssay (NCATS)
